Measurements taken from ChEMBL document CHEMBL5606458, “ASAP - ZIKV NS2B-NS3 protease fluorescence single point” (2024).
Screen size: about 2,700 compounds; about 160 (5.9%) showed an effect of 50% or more. Many of the other results were omitted from the sample, so strong results are more common in it than they were.

Target: Nonstructural protein 3 (Zika virus) (UniProt A0A024AXB9)
[1] = PRVABC59, Concentration 198.0 uM, Number of replicates 2.0, Standard deviation 0.06482927085509294 %

Nonstructural protein 3 (Zika virus), sequence (A0A024AXB9 as listed by the source): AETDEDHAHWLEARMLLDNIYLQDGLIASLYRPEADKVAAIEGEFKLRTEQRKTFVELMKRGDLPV

Compound `c1ccc2c([C@H]3CCN(C[C@H]4CCCOC4)C3)c[nH]c2c1` has an inhibition (PRVABC59, Concentration 49.5 uM, Number of replicates 2.0, Standard deviation 0.2718923543168702 %) of 3%, an inhibition (PRVABC59, Concentration 99.01 uM, Number of replicates 2.0, Standard deviation 1.3138002130824364 %) of 7.93% and an inhibition (PRVABC59, Concentration 198.0 uM, Number of replicates 2.0, Standard deviation 0.8779424567170888 %) of 17.5%.
`CCn1ccnc(N2CC[C@H](c3c[nH]c4ccccc34)C2)c1=O` gave an inhibition (PRVABC59, Concentration 49.5 uM, Number of replicates 2.0, Standard deviation 0.8076182483405395 %) of 8.04%, an inhibition (PRVABC59, Concentration 99.01 uM, Number of replicates 2.0, Standard deviation 0.7356695318349864 %) of 17.6% and an inhibition (PRVABC59, Concentration 198.0 uM, Number of replicates 2.0, Standard deviation 0.07734519898888803 %) of 32.1%.
`OC1CCN(Cc2c[nH]c3ccccc23)CC1` was tested, and the inhibition (PRVABC59, Concentration 49.5 uM, Number of replicates 2.0, Standard deviation 2.7698787458435845 %) was 5.44%, the inhibition (PRVABC59, Concentration 99.01 uM, Number of replicates 2.0, Standard deviation 2.6829105784026894 %) was 11.6% and the inhibition (PRVABC59, Concentration 198.0 uM, Number of replicates 2.0, Standard deviation 2.633683059341965 %) was 21.9%.
For `CCC1CCN(Cc2c[nH]c3ccccc23)CC1`, the inhibition (PRVABC59, Concentration 49.5 uM, Number of replicates 2.0, Standard deviation 2.1085872748623196 %) was 21.4%, the inhibition (PRVABC59, Concentration 99.01 uM, Number of replicates 2.0, Standard deviation 0.9763502903682051 %) was 37.3% and the inhibition (PRVABC59, Concentration 198.0 uM, Number of replicates 2.0, Standard deviation 0.045944785323907715 %) was 55.2%.
`c1ccc2c(CN3CCCCC3)c[nH]c2c1` showed an inhibition (PRVABC59, Concentration 49.5 uM, Number of replicates 2.0, Standard deviation 0.27567478108963184 %) of 10.6%, an inhibition (PRVABC59, Concentration 99.01 uM, Number of replicates 2.0, Standard deviation 0.4102311237715717 %) of 22.8% and an inhibition (PRVABC59, Concentration 198.0 uM, Number of replicates 2.0, Standard deviation 0.3445953308233743 %) of 38%.
With `NS(=O)(=O)c1ccc(C2CCN(Cc3c[nH]c4ccccc34)CC2)cc1` the inhibition (PRVABC59, Concentration 49.5 uM, Number of replicates 2.0, Standard deviation 0.10609946491696037 %) was 65%, the inhibition (PRVABC59, Concentration 99.01 uM, Number of replicates 2.0, Standard deviation 0.029644407368622425 %) was 80.2% and the inhibition (PRVABC59, Concentration 198.0 uM, Number of replicates 2.0, Standard deviation 0.031203503588737417 %) was 89.2%.
Work on `O=C(O)c1ccc(C2CCN(Cc3c[nH]c4ccccc34)CC2)cc1` yielded an inhibition (PRVABC59, Concentration 49.5 uM, Number of replicates 2.0, Standard deviation 0.6949576992221913 %) of 10.8%, an inhibition (PRVABC59, Concentration 99.01 uM, Number of replicates 2.0, Standard deviation 0.3163616627681085 %) of 22.8% and an inhibition (PRVABC59, Concentration 198.0 uM, Number of replicates 2.0, Standard deviation 0.22041520507002849 %) of 37.7%.
Work on `OCc1cc(C2CCN(Cc3c[nH]c4ccccc34)CC2)no1` yielded an inhibition (PRVABC59, Concentration 49.5 uM, Number of replicates 2.0, Standard deviation 0.29821086957580095 %) of 48.5%, an inhibition (PRVABC59, Concentration 99.01 uM, Number of replicates 2.0, Standard deviation 0.4460202044782944 %) of 64.3% and an inhibition (PRVABC59, Concentration 198.0 uM, Number of replicates 2.0, Standard deviation 0.7494127761974186 %) of 75.2%.
With `c1ccc(C2CCN(Cc3c[nH]c4ccccc34)CC2)nc1` the inhibition (PRVABC59, Concentration 49.5 uM, Number of replicates 2.0, Standard deviation 1.1072658196883798 %) was 59.8%, the inhibition (PRVABC59, Concentration 99.01 uM, Number of replicates 2.0, Standard deviation 0.7753455634987777 %) was 75.2% and the inhibition (PRVABC59, Concentration 198.0 uM, Number of replicates 2.0, Standard deviation 0.5497459588871212 %) was 86%.
In the case of `O=C1NCc2ccccc2C12CCNCC2`, the inhibition (PRVABC59, Concentration 49.5 uM, Number of replicates 2.0, Standard deviation 1.3304043012280913 %) is reported as 0.782%, the inhibition (PRVABC59, Concentration 99.01 uM, Number of replicates 2.0, Standard deviation 0.8986974193851874 %) is reported as 2.65% and the inhibition (PRVABC59, Concentration 198.0 uM, Number of replicates 2.0, Standard deviation 5.074631109254522 %) is reported as 2.34%.
`CCn1ccnc(N2CC[C@H](C(C)(C)C)C2)c1=O` showed an inhibition (PRVABC59, Concentration 49.5 uM, Number of replicates 2.0, Standard deviation 2.222905543826298 %) of 4.07%, an inhibition (PRVABC59, Concentration 99.01 uM, Number of replicates 2.0, Standard deviation 1.7617429882024038 %) of 10.1% and an inhibition (PRVABC59, Concentration 198.0 uM, Number of replicates 2.0, Standard deviation 1.0233659428190776 %) of 20.1%.
`COc1cccc(C2CCN(Cc3c[nH]c4ccccc34)CC2)c1` gave an inhibition (PRVABC59, Concentration 49.5 uM, Number of replicates 2.0, Standard deviation 0.042125269324456455 %) of 39.6%, an inhibition (PRVABC59, Concentration 99.01 uM, Number of replicates 2.0, Standard deviation 0.10921765735719036 %) of 56.3% and an inhibition (PRVABC59, Concentration 198.0 uM, Number of replicates 2.0, Standard deviation 0.2075162463769664 %) of 67.5%.
`COC[C@@H](C)CN1CC[C@H](c2c[nH]c3ccccc23)C1` showed an inhibition (PRVABC59, Concentration 49.5 uM, Number of replicates 2.0, Standard deviation 1.4380791310486918 %) of 4.02%, an inhibition (PRVABC59, Concentration 99.01 uM, Number of replicates 2.0, Standard deviation 1.4278249713933853 %) of 8.28% and an inhibition (PRVABC59, Concentration 198.0 uM, Number of replicates 2.0, Standard deviation 1.555996909462895 %) of 14.7%.
`c1ccc2c(CN3CCC(c4ccn[nH]4)CC3)c[nH]c2c1` showed an inhibition (PRVABC59, Concentration 49.5 uM, Number of replicates 2.0, Standard deviation 1.3620998271263447 %) of 41.5%, an inhibition (PRVABC59, Concentration 99.01 uM, Number of replicates 2.0, Standard deviation 0.5632518321987402 %) of 58.4% and an inhibition (PRVABC59, Concentration 198.0 uM, Number of replicates 2.0, Standard deviation 0.6599886276000965 %) of 73.5%.
For `c1cnc(C2CCN(Cc3c[nH]c4ccccc34)CC2)nc1`, the inhibition (PRVABC59, Concentration 49.5 uM, Number of replicates 2.0, Standard deviation 0.6038611636759568 %) was 44.9%, the inhibition (PRVABC59, Concentration 99.01 uM, Number of replicates 2.0, Standard deviation 0.27239407040154384 %) was 62.7% and the inhibition (PRVABC59, Concentration 198.0 uM, Number of replicates 2.0, Standard deviation 0.2641885847586549 %) was 77.4%.
For `c1ccc2c(CN3CCC(c4cnco4)CC3)c[nH]c2c1`, the inhibition (PRVABC59, Concentration 49.5 uM, Number of replicates 2.0, Standard deviation 0.1050178081967768 %) was 41.5%, the inhibition (PRVABC59, Concentration 99.01 uM, Number of replicates 2.0, Standard deviation 0.24613759530362114 %) was 59.4% and the inhibition (PRVABC59, Concentration 198.0 uM, Number of replicates 2.0, Standard deviation 0.2970051325336013 %) was 74.9%.
`c1cncc(C2CCN(Cc3c[nH]c4ccccc34)CC2)c1` gave an inhibition (PRVABC59, Concentration 49.5 uM, Number of replicates 2.0, Standard deviation 0.34229175267116285 %) of 61.9%, an inhibition (PRVABC59, Concentration 99.01 uM, Number of replicates 2.0, Standard deviation 0.300803069346615 %) of 77.1% and an inhibition [1] of 87.7%.
`N#CC1(c2ccccc2)CCN(Cc2c[nH]c3ccccc23)CC1` was tested, and the inhibition (PRVABC59, Concentration 49.5 uM, Number of replicates 2.0, Standard deviation 0.4200874171769353 %) was 32%, the inhibition (PRVABC59, Concentration 99.01 uM, Number of replicates 2.0, Standard deviation 0.32673315924966934 %) was 34.4% and the inhibition [1] was 32.8%.
`CCc1cc(C)nc(C2CCN(Cc3c[nH]c4ccccc34)CC2)n1` was tested, and the inhibition (PRVABC59, Concentration 49.5 uM, Number of replicates 2.0, Standard deviation 0.9221110052573533 %) was 41.8%, the inhibition (PRVABC59, Concentration 99.01 uM, Number of replicates 2.0, Standard deviation 1.5508934318704077 %) was 59.5% and the inhibition (PRVABC59, Concentration 198.0 uM, Number of replicates 2.0, Standard deviation 1.118702788500296 %) was 75.2%.
Compound `OC1(c2ccccc2)CCN(Cc2c[nH]c3ccccc23)CC1` has an inhibition (PRVABC59, Concentration 49.5 uM, Number of replicates 2.0, Standard deviation 0.6104232594017089 %) of 13%, an inhibition (PRVABC59, Concentration 99.01 uM, Number of replicates 2.0, Standard deviation 0.9927585642556782 %) of 22.8% and an inhibition (PRVABC59, Concentration 198.0 uM, Number of replicates 2.0, Standard deviation 2.2070409642846154 %) of 34.8%.
With `Cn1nccc1C1CCN(Cc2c[nH]c3ccccc23)CC1` the inhibition (PRVABC59, Concentration 49.5 uM, Number of replicates 2.0, Standard deviation 1.4229504354820093 %) was 24.6%, the inhibition (PRVABC59, Concentration 99.01 uM, Number of replicates 2.0, Standard deviation 1.2388422115932054 %) was 38.2% and the inhibition (PRVABC59, Concentration 198.0 uM, Number of replicates 2.0, Standard deviation 1.0765748217775348 %) was 55.9%.
